Drawing on PubChem BioAssay, this text covers composite z-score and z-score for five molecules.

Activity calls are given as the source filed them.

The nature of test [1]: binders of probe aFSTL3 on microarray, primary screen, stem cell growth factor project, biochemical, small-molecule microarray, fluorescence 635/667 (AID 1064).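 Note: measures binding of the biotinylated anti-FSTL3 antibody to printed compounds.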 To be noted: higher = more signal.
A short description of test [2]: binders from COS7 lysate, DM2A8 probe, primary screen, torsin A project, cell lysate, small-molecule microarray, fluorescence 635/667 (AID 1065). To be noted: higher = more signal, COS7 lysate expressing mutant human TOR1A.
The nature of test [3]: binders of probe aFGF2 on microarray, primary screen, stem cell growth factor project, biochemical, small-molecule microarray, fluorescence 635/667 (AID 1067).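 Note: measures binding of biotinylated aFGF2 protein to printed compounds on slides; z-score merges feature fluorescence and signal-to-noise across triplicate slides.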 To be noted: higher = more signal.
Test [4] is described as follows: binders of probe aFGF10 on microarray, primary screen, stem cell growth factor project, biochemical, small-molecule microarray, fluorescence 635/667 (AID 1071).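 Note: score merges 667 nm spot intensity and signal to noise from triplicate slides.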 As to conditions: higher = more signal.
Test [5] deals with Neurogenic locus notch homolog protein 2 (Homo sapiens) (UniProt Q04721). Description: Notch2 binders on small-molecule microarrays, primary screen, biochemical, small-molecule microarray, 635 nm fluorescence, stem cell growth factors (AID 1073). As to conditions: Notch2 binding, higher = more signal.
Test [6] addresses Pro-neuregulin-1, membrane-bound isoform (Homo sapiens) (UniProt Q02297). The test is described as follows: NRG1 binders on small-molecule microarrays, primary screen, psychiatric disease protein project, biochemical, small-molecule microarray, fluorescence 635/667 (AID 1075).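 Note: score combines 667 nm spot fluorescence with signal to noise.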 To be noted: NRG1 binding, 635 nm fluorescence, higher = more signal.
Test [7] concerns Neuregulin-1 EGF-like domain. The test is described as follows: binders of neuregulin-1 EGF-like domain, primary screen, biochemical, small-molecule microarray, 635 nm fluorescence (AID 1081).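 Note: binding of the protein to compounds printed on small-molecule microarray slides.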 To be noted: small-molecule microarray binding, higher = more signal.
A short description of test [8]: FRG1 promoter luciferase signal modulators, primary screen, FRG1 inhibition for FSHD, cell-based, C2C12 myotubes, firefly/Renilla luciferase, luminescence (AID 1084). As to conditions: higher = more signal, called active from +8 up or from −8 down.
Test [9] in a line: binders of probe aFST on microarray, primary screen, stem cell growth factor project, biochemical, small-molecule microarray, fluorescence 635/667 (AID 1086).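 Note: score merges 667 nm fluorescence with signal-to-noise of each printed compound spot.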 As to conditions: higher = more signal.
Test [10] in a line: binders of probe aHhip on microarray, primary screen, stem cell growth factor project, biochemical, small-molecule microarray, fluorescence 635/667 (AID 1087).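 Note: score merges spot fluorescence at 667nm with spot signal to noise ratio.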 To be noted: higher = more signal.
For test [11], the system named is PRMT1 (protein arginine N-methyltransferase 1). The test is described as follows: PRMT1 binders on small-molecule microarrays, primary screen, biochemical, small-molecule microarray, 635 nm fluorescence (AID 1088).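 Note: binding of Prmt1 protein to compounds spotted on small-molecule microarray slides.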 As to conditions: small-molecule microarray binding, higher = more signal.
Test [12] in a line: yeast growth modulation, basal conditions, primary screen, YJM789 clinical isolate, OD600, 24 h (AID 1089).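 Note: growth of clinical yeast isolate S. cerevisiae YJM 789 seeded 1000 cells per well; test concentration not given here.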 To be noted: S. cerevisiae YJM789 growth, higher = more signal, called active from +8 up or from −8 down.
Test [13] can be described thus: fission yeast growth modulation, primary screen, strain 972, OD600, 24 h, no modulator (AID 1090).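 Note: basal condition with compound alone and no growth modifier present; test concentration not given here.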 To be noted: S. pombe 972 growth, higher = more signal, called active from +8 up or from −8 down.
The nature of test [14]: S. cerevisiae growth modulation with rapamycin, primary screen, strain BY4716, OD600, 96 h (AID 1091). Note: test concentration not given here. As to conditions: higher = more signal, called active from +8 up or from −8 down.
The target of test [15] is Torsin-1A-interacting protein 2 (Homo sapiens) (UniProt Q8NFQ8). The test is described as follows: LULL1 binders on small-molecule microarray, primary screen, cell lysate, human LULL1 lysate, 635/667 nm fluorescence (AID 1092).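 Note: probe is lysate of COS7 cells overexpressing human LULL1; score merges per-feature 667 nm fluorescence with signal-to-noise.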 As to conditions: hLULL1 lysate binding, 635 nm fluorescence, higher = more signal.
Chain of Torsin-1A-interacting protein 2 (Homo sapiens) (Q8NFQ8 whole entry, looked up): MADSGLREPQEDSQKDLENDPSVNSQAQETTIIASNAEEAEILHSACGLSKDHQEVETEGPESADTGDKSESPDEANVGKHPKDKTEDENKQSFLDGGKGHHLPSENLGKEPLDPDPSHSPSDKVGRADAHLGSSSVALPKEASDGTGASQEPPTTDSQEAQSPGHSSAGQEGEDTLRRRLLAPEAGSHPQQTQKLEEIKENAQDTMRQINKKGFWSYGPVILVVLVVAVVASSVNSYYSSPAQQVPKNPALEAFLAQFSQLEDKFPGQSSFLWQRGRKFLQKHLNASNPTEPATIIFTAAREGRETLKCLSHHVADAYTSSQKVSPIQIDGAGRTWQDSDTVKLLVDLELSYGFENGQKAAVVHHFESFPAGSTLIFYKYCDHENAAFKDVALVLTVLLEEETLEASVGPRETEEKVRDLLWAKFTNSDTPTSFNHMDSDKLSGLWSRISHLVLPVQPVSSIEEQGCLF
The nature of test [16]: E. coli growth modulation, two-sided OD650, primary screen, E. coli filamentation project, strain DRC41, 24 h (AID 1093).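 Note: MC1000 strain lacking acrAB efflux and sulA so SOS filamentation is blocked; test concentration not given here.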 To be noted: OD650, 24 h, higher = more signal, called active from +8 up or from −8 down.
Test [17] is described as follows: small-molecule microarray binders of probe aLefty2, primary screen, biochemical, biotinylated probe, 635/667 nm fluorescence (AID 1094).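 Note: score merges spot fluorescence near 667 nm with spot signal-to-noise ratio.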 To be noted: higher = more signal.
Test [18] concerns Noggin (protein binding on small-molecule microarray). Description: Noggin binders on small-molecule microarray, primary screen, biochemical, 635/667 nm fluorescence (AID 1095).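 Note: score merges 667 nm feature fluorescence with signal to noise over triplicate slides.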 To be noted: 635 nm fluorescence, higher = more signal.
For test [19], the target named is Neurogenic locus notch homolog protein 3 (Homo sapiens) (UniProt Q9UM47). The test is described as follows: NOTCH3 binders on small-molecule microarray, primary screen, biochemical, 635/667 nm fluorescence (AID 1096). To be noted: NOTCH3 binding, 635 nm fluorescence, higher = more signal.
Chain of Neurogenic locus notch homolog protein 3 (Homo sapiens) (Q9UM47 whole entry, looked up): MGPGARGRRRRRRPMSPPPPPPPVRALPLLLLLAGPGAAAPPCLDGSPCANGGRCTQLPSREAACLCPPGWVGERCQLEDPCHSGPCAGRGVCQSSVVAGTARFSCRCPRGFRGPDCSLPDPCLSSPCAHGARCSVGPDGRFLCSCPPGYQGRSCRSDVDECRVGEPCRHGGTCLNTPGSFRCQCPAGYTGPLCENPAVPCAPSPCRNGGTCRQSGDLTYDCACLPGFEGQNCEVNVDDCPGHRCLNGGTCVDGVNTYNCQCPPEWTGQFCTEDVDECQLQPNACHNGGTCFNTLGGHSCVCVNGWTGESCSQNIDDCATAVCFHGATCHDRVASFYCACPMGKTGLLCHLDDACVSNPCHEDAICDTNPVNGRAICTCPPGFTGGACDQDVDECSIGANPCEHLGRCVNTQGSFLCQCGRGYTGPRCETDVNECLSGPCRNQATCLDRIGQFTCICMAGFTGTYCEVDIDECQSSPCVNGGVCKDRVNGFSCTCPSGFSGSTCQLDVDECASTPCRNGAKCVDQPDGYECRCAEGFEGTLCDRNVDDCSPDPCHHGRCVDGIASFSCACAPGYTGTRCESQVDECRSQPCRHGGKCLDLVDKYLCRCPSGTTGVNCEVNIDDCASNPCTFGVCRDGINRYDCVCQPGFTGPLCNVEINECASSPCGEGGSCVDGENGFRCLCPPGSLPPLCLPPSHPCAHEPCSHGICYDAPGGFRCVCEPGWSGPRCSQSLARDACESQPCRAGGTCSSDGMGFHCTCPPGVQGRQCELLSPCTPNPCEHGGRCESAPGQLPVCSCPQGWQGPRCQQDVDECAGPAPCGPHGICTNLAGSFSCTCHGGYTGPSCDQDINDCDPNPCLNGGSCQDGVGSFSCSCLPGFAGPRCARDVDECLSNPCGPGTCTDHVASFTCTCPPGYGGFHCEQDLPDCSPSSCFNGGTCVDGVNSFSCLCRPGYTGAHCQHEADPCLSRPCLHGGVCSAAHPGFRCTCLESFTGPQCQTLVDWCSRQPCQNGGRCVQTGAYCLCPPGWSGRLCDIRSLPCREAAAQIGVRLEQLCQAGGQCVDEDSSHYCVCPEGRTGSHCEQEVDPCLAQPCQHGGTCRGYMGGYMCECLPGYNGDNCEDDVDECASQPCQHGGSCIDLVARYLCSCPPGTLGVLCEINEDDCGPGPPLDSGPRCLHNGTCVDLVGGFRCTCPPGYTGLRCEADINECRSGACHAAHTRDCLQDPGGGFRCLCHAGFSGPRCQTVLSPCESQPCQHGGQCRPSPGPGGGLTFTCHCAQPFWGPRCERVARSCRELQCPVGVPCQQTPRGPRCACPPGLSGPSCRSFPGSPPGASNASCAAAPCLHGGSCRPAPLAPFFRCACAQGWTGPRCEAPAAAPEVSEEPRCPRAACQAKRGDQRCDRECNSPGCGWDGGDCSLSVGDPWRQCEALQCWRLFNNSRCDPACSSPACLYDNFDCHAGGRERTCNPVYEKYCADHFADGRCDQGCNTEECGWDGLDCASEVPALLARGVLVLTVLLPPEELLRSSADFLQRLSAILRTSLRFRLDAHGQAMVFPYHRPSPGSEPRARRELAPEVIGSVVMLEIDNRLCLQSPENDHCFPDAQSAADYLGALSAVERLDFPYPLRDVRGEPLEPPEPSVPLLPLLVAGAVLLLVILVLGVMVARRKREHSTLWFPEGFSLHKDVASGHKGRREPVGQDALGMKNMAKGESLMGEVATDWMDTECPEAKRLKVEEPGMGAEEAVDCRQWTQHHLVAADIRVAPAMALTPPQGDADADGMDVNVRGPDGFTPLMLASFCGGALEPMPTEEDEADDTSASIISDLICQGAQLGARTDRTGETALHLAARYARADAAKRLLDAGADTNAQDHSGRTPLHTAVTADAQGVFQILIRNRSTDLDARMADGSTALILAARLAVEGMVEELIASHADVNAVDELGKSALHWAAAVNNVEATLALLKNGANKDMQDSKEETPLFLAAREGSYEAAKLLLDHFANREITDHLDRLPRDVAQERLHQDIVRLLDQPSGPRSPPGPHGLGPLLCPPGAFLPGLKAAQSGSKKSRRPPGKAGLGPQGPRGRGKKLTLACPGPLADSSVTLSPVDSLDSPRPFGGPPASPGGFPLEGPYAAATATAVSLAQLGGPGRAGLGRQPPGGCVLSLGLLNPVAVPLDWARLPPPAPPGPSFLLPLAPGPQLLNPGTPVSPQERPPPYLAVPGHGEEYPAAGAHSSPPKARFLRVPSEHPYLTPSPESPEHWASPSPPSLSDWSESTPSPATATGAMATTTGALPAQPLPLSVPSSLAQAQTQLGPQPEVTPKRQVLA
The nature of test [20]: small-molecule microarray binders of probe aEGFR, primary screen, biochemical, biotinylated probe, 635/667 nm fluorescence (AID 1097).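 Note: probe is a biotinylated anti-EGFR antibody binding compounds printed on slides; score combines fluorescence near 667 nm and signal to noise of each spot.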 As to conditions: higher = more signal.

Chain of Pro-neuregulin-1, membrane-bound isoform (Homo sapiens) (Q02297 whole entry, looked up, the tested form may be a part, canonical isoform): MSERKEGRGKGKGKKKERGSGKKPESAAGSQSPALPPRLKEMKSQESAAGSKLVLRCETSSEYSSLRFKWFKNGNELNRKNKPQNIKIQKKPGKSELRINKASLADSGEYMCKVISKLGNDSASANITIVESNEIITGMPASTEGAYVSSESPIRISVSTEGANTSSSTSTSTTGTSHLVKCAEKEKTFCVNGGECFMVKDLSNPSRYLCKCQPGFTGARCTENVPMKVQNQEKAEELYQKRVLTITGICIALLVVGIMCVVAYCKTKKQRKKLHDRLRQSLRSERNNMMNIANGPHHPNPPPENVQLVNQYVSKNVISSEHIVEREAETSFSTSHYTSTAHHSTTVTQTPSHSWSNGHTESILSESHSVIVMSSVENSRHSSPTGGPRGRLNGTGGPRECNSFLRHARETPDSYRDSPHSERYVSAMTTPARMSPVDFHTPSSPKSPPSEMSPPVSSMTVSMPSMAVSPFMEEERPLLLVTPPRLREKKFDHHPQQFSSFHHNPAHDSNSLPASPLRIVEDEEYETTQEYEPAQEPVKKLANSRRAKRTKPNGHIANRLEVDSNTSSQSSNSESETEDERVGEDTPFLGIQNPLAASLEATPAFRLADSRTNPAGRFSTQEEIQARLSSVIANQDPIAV

Turning to `CCN1C(=O)[C@H]2[C@H]3[C@H](O)[C@H](O)CC(=NO[C@H](C)c4cn([C@@H]5COC[C@H]5O)nn4)[C@@H]3CC[C@H]2C1=O`, the composite z-score in test [1] was -0.258; in test [2], 0.307; in test [3], -0.0853; in [4] it was 0.307; in test [5], 0.0679; in test [6] it was -0.455. For the same molecule, the composite z-score in [7] is -0.14; in test [9], 0.0423; in [10], -0.238; in test [11], 0.489; in test [15], 0.413; in [17], -0.129. For the same molecule, the composite z-score in test [18] is -0.127; in test [19], 0.0689; in [20], -0.0678. For the same molecule, the z-score in test [8] is 0.225 (inactive); in test [12], 0.415 (inactive); in test [13] it was 1.01 (inactive); in test [14], 1.36 (inactive); in test [16] it was 0.445 (inactive).

Turning to `CC(C)(C)N1C(=O)[C@H]2[C@@H]3C(=CC[C@H]2C1=O)C(=O)[C@H]1O[C@H]1[C@H]3O`, the composite z-score is -0.293 in test [1]; 1.62 in test [2]; -0.226 in test [3]; 0.25 in test [4]; -0.573 in test [5]; -0.261 in test [6]. Further, the composite z-score was 0.17 in [7]; -0.546 in [9]; 0.0024 in [10]; 0.34 in [11]; -0.758 in [15]; -0.338 in test [17]. The composite z-score in test [18] is -0.0454; in test [19], -0.615; in test [20], -0.152. The z-score was 9.15 (active) in [8]; -2.18 (inactive) in test [12]; -4.57 (inactive) in test [13]; -1.63 (inactive) in test [14]; -2 (inactive) in test [16].

Regarding `CCN1C(=O)[C@H]2[C@H]3[C@H](O)[C@H](O)CC(=NOCC[C@@H]4C=C[C@H](OC(C)=O)[C@@H](COC(C)=O)O4)[C@@H]3CC[C@H]2C1=O`, the composite z-score in test [1] was -0.298; in test [2], 0.198; in [3], -0.0085; in test [4] it was 0.547; in test [5] it was 0.522; in test [6], 0.0776. For the same molecule, the composite z-score is 0.314 in test [7]; 0.186 in [9]; 0.259 in test [10]; -0.001 in test [11]; 0.506 in [15]; 0.0819 in test [17]. Besides, the composite z-score is 0.478 in test [18], 1 in test [19] and -0.0208 in test [20]. Besides, the z-score in [8] was 0.511 (inactive); in test [12], 0.826 (inactive); in test [13], -0.473 (inactive); in test [14], 0.0739 (inactive); in [16], 0.0628 (inactive).

On to `CO[C@H]1COC(=O)CCC[C@H](C)[C@H](OC)COC(=O)CC=C[C@@H]1C`, for which the composite z-score in test [1] is -0.535; in [2], 1.95; in [3], -0.142; in test [4], -0.692; in test [5], -0.497; in test [6] it was -0.441. The composite z-score is -0.291 in test [7]; -0.168 in test [9]; 0.0922 in test [10]; 1.12 in test [11]; -1.88 in [15]; -0.0113 in test [17]. In addition, the composite z-score in [18] is 1.13; in [19] it was -0.398; in test [20], 0.0278. Also, the z-score in test [8] is -0.948 (inactive); in [12], -1.3 (inactive); in [13], -0.654 (inactive); in test [14] it was -1.59 (inactive); in test [16], -0.0243 (inactive).

As for `COC(=O)[C@H](CCSC)NC(=O)CC=C[C@@H](C)CO`, the composite z-score in test [1] was -0.738; in [2], 2.66; in test [3], -0.123; in test [4], 0.708; in test [5] it was 0.175; in test [6] it was -0.399. The composite z-score in [7] was 0.818; in test [9] it was 0.325; in [10], 0.484; in test [11] it was 1.53; in test [15] it was 1.3; in [17], -0.0944. Also, the composite z-score in [18] was 1.54; in test [19] it was 0.703; in [20] it was 0.493. Besides, the z-score in test [8] was -0.202 (inactive); in [12], 0.0662 (inactive); in test [13] it was 0.319 (inactive); in [14], 0.451 (inactive); in test [16], 0.612 (inactive).
